Measurements: PubChem BioAssay
Calls of active or inactive are those of the source.

Legend:
[1] = optical density shifts of acrAB sulA E. coli – strain DRC41, OD650, 48 h, E. coli filamentation inducer project, primary screen (AID 1152); conditions: higher = more signal, called active from +8 up or from −8 down;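 further: E. coli MC1000 strain DRC41 lacking acrAB efflux pump and sulA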
[2] = probe aLefty1 binding on compound microarray – biochemical, small-molecule microarray, 635/667 nm fluorescence, primary screen (AID 1153); conditions: higher = more signal;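 further: score merges spot fluorescence with signal-to-noise ratio from the scanned slide images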
[3] = plasmodial surface anion channel blockers, osmotic lysis – cell-based, P. falciparum Indochina, OD700, 1 h, primary screen (AID 1154); conditions: P. falciparum Indochina infected RBC osmotic lysis, higher = more signal, called active from +8 up or from −8 down
[4] = plasmodial surface anion channel blockers, osmotic lysis – cell-based, P. falciparum Indochina, OD700, 2 h, primary screen (AID 1155);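 further: lysis reports solute entry through the parasite surface anion channel PSAC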; conditions: P. falciparum Indochina infected erythrocytes, higher = more signal, called active from +8 up or from −8 down
[5] = changes in parasitized red cell lysis, either direction – P. falciparum Indochina, OD700, 3 h, PSAC antagonist project, primary screen (AID 1156); conditions: P. falciparum-infected erythrocytes, osmotic lysis, higher = more signal, called active from +8 up or from −8 down
[6] = plasmodial surface anion channel blockers, osmotic lysis – cell-based, P. falciparum Indochina, OD700, 18 h, primary screen (AID 1157); conditions: P. falciparum Indochina infected erythrocytes, osmotic lysis OD700, 18 h; higher = more signal, called active from +8 up or from −8 down
[7] = S6 kinase pathway phospho-S6 level changes – cell-based, A549, cytoblot, luminescence, serum-stimulated, primary screen (AID 1158); conditions: 5 h, higher = more signal;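 further: serum-stimulated A549 lung adenocarcinoma cells; signal is phosphorylated S6 detected by cytoblot immunostaining with HRP secondary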
[8] = molecular target: NADPH oxidase 2 (Homo sapiens) (UniProt P04839); test: compounds shifting NOX2 Amplex Red fluorescence – cell-based, HEK293-NOX2, PMA-stimulated, NOX inhibitor project, primary screen (AID 1159); conditions: 45 min, higher = more signal, called active from +8 up or from −8 down; further: test concentration not given here
NADPH oxidase 2 (Homo sapiens), sequence (P04839 whole entry, looked up): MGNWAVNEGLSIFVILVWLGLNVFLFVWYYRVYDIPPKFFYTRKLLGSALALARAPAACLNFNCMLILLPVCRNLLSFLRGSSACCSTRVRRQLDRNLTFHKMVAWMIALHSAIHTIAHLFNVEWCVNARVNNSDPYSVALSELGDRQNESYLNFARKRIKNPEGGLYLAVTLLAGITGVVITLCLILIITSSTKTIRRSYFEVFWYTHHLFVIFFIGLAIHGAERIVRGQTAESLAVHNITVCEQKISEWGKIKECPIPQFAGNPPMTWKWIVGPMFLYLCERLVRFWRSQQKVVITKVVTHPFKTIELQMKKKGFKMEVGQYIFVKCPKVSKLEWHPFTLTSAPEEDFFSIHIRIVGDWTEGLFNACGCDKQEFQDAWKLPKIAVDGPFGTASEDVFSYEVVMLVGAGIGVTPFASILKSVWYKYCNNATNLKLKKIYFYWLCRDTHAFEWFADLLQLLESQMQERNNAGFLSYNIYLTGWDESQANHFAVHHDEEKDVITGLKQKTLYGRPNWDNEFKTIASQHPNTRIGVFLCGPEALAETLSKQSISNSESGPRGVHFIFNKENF

[9] = molecular target: NADPH oxidase 4 (Homo sapiens) (UniProt Q9NPH5); test: compounds shifting NOX4 Amplex Red fluorescence – cell-based, HEK293-NOX4, tetracycline-induced, NOX inhibitor project, primary screen (AID 1160); conditions: HEK293-NOX4, Amplex Red H2O2 fluorescence, 45 min; higher = more signal, called active from +8 up or from −8 down
NADPH oxidase 4 (Homo sapiens), sequence (Q9NPH5 whole entry, looked up): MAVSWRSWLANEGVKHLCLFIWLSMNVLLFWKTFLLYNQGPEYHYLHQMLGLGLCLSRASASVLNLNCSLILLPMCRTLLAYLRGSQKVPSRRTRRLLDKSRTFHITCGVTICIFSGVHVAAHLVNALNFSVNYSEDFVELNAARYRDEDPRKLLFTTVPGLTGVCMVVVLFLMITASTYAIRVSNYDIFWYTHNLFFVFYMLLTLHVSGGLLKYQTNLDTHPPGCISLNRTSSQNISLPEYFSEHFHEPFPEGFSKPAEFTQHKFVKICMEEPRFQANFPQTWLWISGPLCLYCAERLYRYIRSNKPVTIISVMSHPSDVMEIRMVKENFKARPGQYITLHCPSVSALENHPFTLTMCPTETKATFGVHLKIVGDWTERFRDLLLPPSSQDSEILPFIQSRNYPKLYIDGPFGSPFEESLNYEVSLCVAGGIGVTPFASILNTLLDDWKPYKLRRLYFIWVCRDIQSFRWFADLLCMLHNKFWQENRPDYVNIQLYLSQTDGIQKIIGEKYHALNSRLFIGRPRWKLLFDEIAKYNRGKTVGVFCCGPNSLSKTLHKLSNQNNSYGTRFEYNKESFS

[10] = molecular target: NADPH oxidase 5 (Homo sapiens) (UniProt Q96PH1); test: compounds shifting NOX5 Amplex Red fluorescence – cell-based, HEK293-NOX5, NOX inhibitor project, primary screen (AID 1161); conditions: HEK293-NOX5, ionomycin, 45 min, higher = more signal
NADPH oxidase 5 (Homo sapiens), sequence (Q96PH1 whole entry, looked up): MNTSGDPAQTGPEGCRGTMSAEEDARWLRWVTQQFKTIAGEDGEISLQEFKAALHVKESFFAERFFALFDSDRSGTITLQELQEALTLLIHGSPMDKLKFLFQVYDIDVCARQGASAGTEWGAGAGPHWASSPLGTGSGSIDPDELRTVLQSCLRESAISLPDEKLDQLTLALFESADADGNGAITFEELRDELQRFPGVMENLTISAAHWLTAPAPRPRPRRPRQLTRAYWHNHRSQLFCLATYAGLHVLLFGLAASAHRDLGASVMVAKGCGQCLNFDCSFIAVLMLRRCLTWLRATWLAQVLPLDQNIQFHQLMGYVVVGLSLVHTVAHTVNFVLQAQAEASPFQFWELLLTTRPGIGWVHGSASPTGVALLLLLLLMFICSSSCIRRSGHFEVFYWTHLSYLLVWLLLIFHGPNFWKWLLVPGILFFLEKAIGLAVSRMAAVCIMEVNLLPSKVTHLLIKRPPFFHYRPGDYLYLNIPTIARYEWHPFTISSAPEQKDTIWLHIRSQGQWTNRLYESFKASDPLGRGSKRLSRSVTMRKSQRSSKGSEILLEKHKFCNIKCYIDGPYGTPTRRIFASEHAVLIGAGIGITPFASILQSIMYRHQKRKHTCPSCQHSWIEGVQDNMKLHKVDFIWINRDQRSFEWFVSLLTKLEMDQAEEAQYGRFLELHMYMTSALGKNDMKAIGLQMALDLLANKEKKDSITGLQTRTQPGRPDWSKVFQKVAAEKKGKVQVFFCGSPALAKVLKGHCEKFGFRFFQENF

[11] = compound effects on lung adenocarcinoma cell viability – A549, calcein-AM fluorescence, 48 h, basal, profiling panel (AID 1162); conditions: higher = more signal; further: test concentration not given here
[12] = compound effects on differentiated 3T3-L1 adipocyte viability – cell-based, 3T3-L1 adipocytes, calcein-AM fluorescence, 48 h, basal, profiling panel (AID 1163); conditions: 3T3-L1 adipocytes viability, higher = more signal; further: test concentration not given here
[13] = compound effects on hepatocellular carcinoma cell viability – HepG2, calcein-AM fluorescence, 48 h, basal, profiling panel (AID 1164); conditions: higher = more signal; further: test concentration not given here
[14] = compound effects on multiple myeloma cell viability – MM1S, calcein-AM fluorescence, 48 h, basal, profiling panel (AID 1165); conditions: higher = more signal; further: test concentration not given here
[15] = calcein-AM signal in unstimulated myeloma cells – cell-based, calcein-AM fluorescence, 48 h, PK04 Diversity Set, profiling panel (AID 1166); conditions: RPMI8226 myeloma viability, higher = more signal;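 further: cells grown under basal conditions without added stimulus; test concentration not given here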
[16] = JC-1 mitochondrial signal, unstimulated HepG2 cells – cell-based, JC-1 fluorescence, 24 h, 100 nL compound, profiling panel (AID 1167); conditions: HepG2 mitochondrial potential, higher = more signal; further: test concentration not given here
[17] = JC-1 mitochondrial signal, unstimulated adipocytes – cell-based, JC-1 fluorescence, 3T3-L1 adipocytes, 24 h, 100 nL compound, profiling panel (AID 1168); conditions: JC-1 mitochondrial fluorescence, higher = more signal, called active from +8 up or from −8 down; further: test concentration not given here
[18] = JC-1 mitochondrial signal, unstimulated myeloma cells – cell-based, JC-1 fluorescence, RPMI8226, 24 h, 100 nL compound, profiling panel (AID 1169); conditions: JC-1 mitochondrial potential fluorescence, higher = more signal; further: test concentration not given here
[19] = JC-1 mitochondrial signal, unstimulated MM1S myeloma – cell-based, JC-1 fluorescence, 24 h, 100 nL compound, profiling panel (AID 1170); conditions: MM1S mitochondrial potential, higher = more signal; further: test concentration not given here
[20] = resazurin metabolic signal in A549 cells – cell-based, resazurin fluorescence, 24 h, PK04 Diversity Set, profiling panel (AID 1171); conditions: A549 viability, higher = more signal, called active from +8 up or from −8 down; further: test concentration not given here

Structure (SMILES)	z-score [1]	composite z-score [2]	z-score [3]	z-score [4]	z-score [5]	z-score [6]	z-score [7]	z-score [8]	z-score [9]	z-score [10]	z-score [11]	z-score [12]	z-score [13]	z-score [14]	z-score [15]	z-score [16]	z-score [17]	z-score [18]	z-score [19]	z-score [20]
COCCOC(=O)N1C(=O)[C@@]2(c3cc(C#CC4(O)CCCCCC4)ccc31)[C@H](C(=O)N1CCc3cc(OC)c(OC)cc3C1)[C@H]1C(=O)O[C@H](c3ccccc3)[C@H](c3ccccc3)N1[C@@H]2c1ccccc1OCCO	0.803 (inactive)	0.496	1.39 (inactive)	1.15 (inactive)	0.496 (inactive)	0.655 (inactive)	-0.0095	2.73 (inactive)	-0.879 (inactive)	0.554	0.863	1.59	0.898	-0.401	-1.47	0.782	1.29 (inactive)	-0.477	-0.952	0.993 (inactive)
COc1cc(NN2C(C(O)c3ccc(I)cc3)C=CC3C(=O)N(C)C(=O)C32)cc(OC)c1OC (stereo not given)	-0.0511 (inactive)	0.125	0.318 (inactive)	0.168 (inactive)	1.59 (inactive)	-0.374 (inactive)	1.28	-2.45 (inactive)	-4.04 (inactive)	-2.92	-0.0595	0.459	0.196	-0.07	0.24	-0.461	0.0122 (inactive)	-0.335	-0.311	-1.42 (inactive)
COC(=O)c1ccc(OC)c(/C=C\CC(CCc2ccccc2)OC(C)=O)c1 (stereo not given)	-0.601 (inactive)	-0.456	8.9 (active)	0.865 (inactive)	-0.297 (inactive)	0.0093 (inactive)	-0.0781	-0.135 (inactive)	0.424 (inactive)	-0.983	-0.349	-0.191	-0.349	-1.35	0.346	-1.3	-0.459 (inactive)	-0.48	0.893	0.671 (inactive)
CC(C)(C)OC(=O)CC[C@@]1(C(=O)N2CCCCC2)N=C(c2ccc(OCCCO)cc2)O[C@@H]1c1ccccc1N=[N+]=[N-]	1.71 (inactive)	0.432	30.3 (active)	29.3 (active)	2.26 (inactive)	8.44 (active)	-0.0394	-2.98 (inactive)	1.03 (inactive)	-1.47	0.611	-0.351	0.733	-0.993	-2.16	1.52	3.17 (inactive)	-1.1	-0.993	-0.328 (inactive)
